Drawing on PubChem BioAssay (NCI), this text covers growth inhibition for 10 molecules.

About 79,000 compounds went through this panel and 15% of them were active in at least one assay; those are over-represented in the sample as a whole. A number with no mark means an inactive call. Calls of active or inactive are those of the source. No stated cut-off is given here; in the data, active means growth inhibition above about 70%; inactive means the rest.

Assay [1] is described as follows: NCI Yeast Anticancer Drug Screen. Data for the rad50 strain (AID 155).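 Further: 0% = growth of vehicle-only cultures of the same strain.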 To be noted: S. cerevisiae rad50 strain growth inhibition, stronger effect = higher value. Put shortly:
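A DNA repair-deficient yeast mutant serves as the test organism; compound-induced growth inhibition is calculated against vehicle-treated cells.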

Assay [2] can be described thus: NCI Yeast Anticancer Drug Screen. Data for the mec2-1 strain (AID 157). The conditions noted are these: S. cerevisiae mec2-1 strain, stronger effect = higher value. Put shortly:
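Mutant yeast (mec2-1) grown with compound; growth inhibition relative to vehicle control reported.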

The nature of assay [3]: NCI Yeast Anticancer Drug Screen. Data for the sgs1 mgt1 strain (AID 161).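 Further: 0% = growth of cultures given vehicle only.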 To be noted: S. cerevisiae sgs1 mgt1 strain, stronger effect = higher value. Put shortly:
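Yeast cells carrying a defined DNA-repair defect were exposed to test compounds. Growth inhibition was measured relative to vehicle-treated controls.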

Assay [4] can be described thus: NCI Yeast Anticancer Drug Screen. Data for the cln2 rad14 strain (AID 165).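 Further: 0% = growth equal to vehicle treated cultures.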 To be noted: S. cerevisiae cln2 rad14 strain, stronger effect = higher value. Put shortly:
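Readout is yeast growth inhibition versus vehicle-treated controls, using a strain with cln2 and rad14 alterations exposed to compound.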

The nature of assay [5]: NCI Yeast Anticancer Drug Screen. Data for the bub3 strain (AID 167). To be noted: S. cerevisiae bub3 mutant strain, stronger effect = higher value. Put shortly: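 Inhibition values come from growth of compound-treated mutant yeast normalised to vehicle-treated controls.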
Assay [6] can be described thus: NCI Yeast Anticancer Drug Screen. Data for the mlh1 rad18 strain (AID 175). To be noted: S. cerevisiae mlh1 rad18 strain growth inhibition, stronger effect = higher value. The gist of the method: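 Genetically defined yeast (DNA repair-deficient) exposed to compounds; growth inhibition determined relative to vehicle.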
Where [7] appears, read: at 5.0 µM (retest, dose inferred, filed as 0.5).
Setting [8] is: at 50.0 µM (retest, dose inferred, filed as 5.0).

For the molecule `COc1ccc2c(c1)Cc1ccccc1C2=O`, the growth inhibition in assay [1] (setting [7]) was 14%; in assay [1] (setting [8]), 34%; in assay [1] (at 50.0 µM), 15.8%; in assay [2] (setting [7]), 3%; in assay [2] (setting [8]), 8%; in assay [2] (at 50.0 µM), 4%. The growth inhibition was 0% in assay [3] (setting [7]); 1% in assay [3] (setting [8]); 6.75% in assay [3] (at 50.0 µM); 1% in assay [4] (setting [7]); 3% in assay [4] (setting [8]); -0.35% in assay [4] (at 50.0 µM). Besides, the growth inhibition was 75% (active) in assay [5] (setting [7]); 85% (active) in assay [5] (setting [8]); 40.6% in assay [5] (at 50.0 µM); 2% in assay [6] (setting [7]); 14% in assay [6] (setting [8]); 9.1% in assay [6] (at 50.0 µM).

With `O=C1c2cccc(S(=O)(=O)O)c2C(=O)c2cccc([N+](=O)[O-])c21`, the growth inhibition is 2% in assay [1] (setting [7]); 30% in assay [1] (setting [8]); 31.1% in assay [1] (at 50.0 µM); 0% in assay [2] (setting [7]); 31% in assay [2] (setting [8]); 23% in assay [2] (at 50.0 µM). Further, the growth inhibition was 5% in assay [3] (setting [7]); 45% in assay [3] (setting [8]); 16.3% in assay [3] (at 50.0 µM); -1% in assay [4] (setting [7]); 28% in assay [4] (setting [8]); -8.35% in assay [4] (at 50.0 µM). Besides, the growth inhibition in assay [5] (setting [7]) is -1%; in assay [5] (setting [8]), 25%; in assay [5] (at 50.0 µM), 16.6%; in assay [6] (setting [7]), 6%; in assay [6] (setting [8]), 40%; in assay [6] (at 50.0 µM), 69.1%.

As to `C/C(=C/C(=O)/C=C/c1ccccc1)c1c(C)[nH]c2ccccc12`, the growth inhibition is -24% in assay [1] (setting [7]); -3% in assay [1] (setting [8]); 4.3% in assay [1] (at 50.0 µM); -17% in assay [2] (setting [7]); 3% in assay [2] (setting [8]); -19.1% in assay [2] (at 50.0 µM). Also, the growth inhibition is -6% in assay [3] (setting [7]); -4% in assay [3] (setting [8]); -7.4% in assay [3] (at 50.0 µM); 1% in assay [4] (setting [7]); -6% in assay [4] (setting [8]); 34.4% in assay [4] (at 50.0 µM). The growth inhibition in assay [5] (setting [7]) is 0%; in assay [5] (setting [8]), 1%; in assay [5] (at 50.0 µM) it was 81.9% (active); in assay [6] (setting [7]), 4%; in assay [6] (setting [8]), 16%; in assay [6] (at 50.0 µM), -0.4%.

As for `COc1ccc(NC(=O)/C(=C/c2ccccc2)C(C)=O)cc1`, the growth inhibition in assay [1] (setting [7]) was 59%; in assay [1] (setting [8]) it was 98% (active); in assay [1] (at 50.0 µM) it was 98.1% (active); in assay [2] (setting [7]) it was 57%; in assay [2] (setting [8]), 99% (active); in assay [2] (at 50.0 µM), 98.2% (active). Moreover, the growth inhibition in assay [3] (setting [7]) is 53%; in assay [3] (setting [8]) it was 98% (active); in assay [3] (at 50.0 µM), 98.5% (active); in assay [4] (setting [7]), 19%; in assay [4] (setting [8]) it was 95% (active); in assay [4] (at 50.0 µM) it was 97.5% (active). The growth inhibition is 65% in assay [5] (setting [7]); 98% (active) in assay [5] (setting [8]); 98.1% (active) in assay [5] (at 50.0 µM); 68% in assay [6] (setting [7]); 99% (active) in assay [6] (setting [8]); 98.1% (active) in assay [6] (at 50.0 µM).

In the case of `CC(C)(C)C(=O)CC(=O)C(F)(F)C(F)(F)C(F)(F)F.CC(C)(C)C(=O)CC(=O)C(F)(F)C(F)(F)C(F)(F)F.CC(C)(C)C(=O)CC(=O)C(F)(F)C(F)(F)C(F)(F)F.[Er]`, the growth inhibition in assay [1] (setting [7]) is 92% (active); in assay [1] (setting [8]) it was 28%; in assay [1] (at 50.0 µM) it was 92.5% (active); in assay [2] (setting [7]) it was 65%; in assay [2] (setting [8]) it was 9%; in assay [2] (at 50.0 µM), 91% (active). The growth inhibition in assay [3] (setting [7]) was 43%; in assay [3] (setting [8]), 38%; in assay [3] (at 50.0 µM), 91.2% (active); in assay [4] (setting [7]), 40%; in assay [4] (setting [8]), 38%; in assay [4] (at 50.0 µM), 88.8% (active). Moreover, the growth inhibition was 40% in assay [5] (setting [7]); 34% in assay [5] (setting [8]); 91.2% (active) in assay [5] (at 50.0 µM); 90% (active) in assay [6] (setting [7]); 26% in assay [6] (setting [8]); 65.8% in assay [6] (at 50.0 µM).

`CSC(=S)N/N=C(/C)CC(C)C`: the growth inhibition in assay [1] (setting [7]) was 25%; in assay [1] (setting [8]), 94% (active); in assay [1] (at 50.0 µM), 57.1%; in assay [2] (setting [7]), 14%; in assay [2] (setting [8]), 94% (active); in assay [2] (at 50.0 µM) it was 93% (active). Further, the growth inhibition in assay [3] (setting [7]) was 10%; in assay [3] (setting [8]) it was 92% (active); in assay [3] (at 50.0 µM) it was 45.8%; in assay [4] (setting [7]) it was -5%; in assay [4] (setting [8]) it was 88% (active); in assay [4] (at 50.0 µM), 66.8%. Besides, the growth inhibition in assay [5] (setting [7]) is 24%; in assay [5] (setting [8]), 95% (active); in assay [5] (at 50.0 µM), 95.8% (active); in assay [6] (setting [7]) it was 16%; in assay [6] (setting [8]) it was 95% (active); in assay [6] (at 50.0 µM) it was 54%.

Take `Cc1cc(N(CCOS(C)(=O)=O)CCOS(C)(=O)=O)ccc1C=Nc1cccc(Cl)c1`: the growth inhibition is 10% in assay [1] (setting [7]); 80% (active) in assay [1] (setting [8]); 90.3% (active) in assay [1] (at 50.0 µM); 44% in assay [2] (setting [7]); 56% in assay [2] (setting [8]); 51.5% in assay [2] (at 50.0 µM). In addition, the growth inhibition in assay [3] (setting [7]) is 4%; in assay [3] (setting [8]), 61%; in assay [3] (at 50.0 µM) it was 70.8% (active); in assay [4] (setting [7]) it was -3%; in assay [4] (setting [8]), 57%; in assay [4] (at 50.0 µM), 13.1%. For the same molecule, the growth inhibition in assay [5] (setting [7]) is 0%; in assay [5] (setting [8]), 15%; in assay [5] (at 50.0 µM), 29.7%; in assay [6] (setting [7]) it was 24%; in assay [6] (setting [8]), 92% (active); in assay [6] (at 50.0 µM), 96.2% (active).

As to `CC(=O)N1C/C(=C\c2ccccc2)C(=O)/C(=C/c2ccccc2)C1`, the growth inhibition was 60% in assay [1] (setting [7]); 87% (active) in assay [1] (setting [8]); 84.9% (active) in assay [1] (at 50.0 µM); 47% in assay [2] (setting [7]); 92% (active) in assay [2] (setting [8]); 82.7% (active) in assay [2] (at 50.0 µM). The growth inhibition was 46% in assay [3] (setting [7]); 98% (active) in assay [3] (setting [8]); 79.5% (active) in assay [3] (at 50.0 µM); 35% in assay [4] (setting [7]); 88% (active) in assay [4] (setting [8]); 67.5% in assay [4] (at 50.0 µM). In addition, the growth inhibition in assay [5] (setting [7]) was 47%; in assay [5] (setting [8]) it was 91% (active); in assay [5] (at 50.0 µM) it was 87.8% (active); in assay [6] (setting [7]), 62%; in assay [6] (setting [8]), 96% (active); in assay [6] (at 50.0 µM), 78.9% (active).

Turning to `Oc1c(Br)cc(Br)cc1-c1ccccc1`, the growth inhibition in assay [1] (setting [7]) is 0%; in assay [1] (setting [8]), 99% (active); in assay [1] (at 50.0 µM), 98.1% (active); in assay [2] (setting [7]), 9%; in assay [2] (setting [8]), 100% (active); in assay [2] (at 50.0 µM), 99.5% (active). In addition, the growth inhibition in assay [3] (setting [7]) is 2%; in assay [3] (setting [8]) it was 99% (active); in assay [3] (at 50.0 µM), 99.5% (active); in assay [4] (setting [7]), -5%; in assay [4] (setting [8]), 100% (active); in assay [4] (at 50.0 µM) it was 99.2% (active). The growth inhibition is -5% in assay [5] (setting [7]); 100% (active) in assay [5] (setting [8]); 99.3% (active) in assay [5] (at 50.0 µM); -8% in assay [6] (setting [7]); 99% (active) in assay [6] (setting [8]); 99.3% (active) in assay [6] (at 50.0 µM).

Turning to `CCCCCCCCCCCCCC(=O)NO`, the growth inhibition in assay [1] (setting [7]) is 97% (active); in assay [1] (setting [8]) it was 97% (active); in assay [1] (at 50.0 µM), 89.2% (active); in assay [2] (setting [7]), 99% (active); in assay [2] (setting [8]), 98% (active); in assay [2] (at 50.0 µM), 91.3% (active). Moreover, the growth inhibition in assay [3] (setting [7]) is 99% (active); in assay [3] (setting [8]), 98% (active); in assay [3] (at 50.0 µM), 92.8% (active); in assay [4] (setting [7]), 89% (active); in assay [4] (setting [8]), 96% (active); in assay [4] (at 50.0 µM) it was 88.2% (active). Moreover, the growth inhibition in assay [5] (setting [7]) was 99% (active); in assay [5] (setting [8]), 98% (active); in assay [5] (at 50.0 µM), 90.2% (active); in assay [6] (setting [7]), 99% (active); in assay [6] (setting [8]), 97% (active); in assay [6] (at 50.0 µM) it was 89.1% (active).
